# Compound activity from PubChem.
# In the library only some 1.4% were active in any assay of this set; here they are far more common.
# Statin myotox sup = suppressors of statin myotoxicity in C2C12 myotubes, primary screen, cell-based, single point, plate reader | C2C12 myotubes + simvastatin, ATP luminescence, 48 h; scaled: DMSO 0, geranylgeraniol control 100 | rescue of ATP level, % at 7.49 µM | 0.78% of 330,000 active;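 active = mean ATP rescue above about 67%, or every replicate alone reaching that limit, limit read from the data, passing the limit was not always enough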;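 also: myotubes were challenged with 10 µM simvastatin during compound exposure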
# ARNT-TACC3 inh = disruptors of ARNT/TACC3 protein interaction, primary screen, biochemical, AlphaScreen, single concentration | AID 623870, 2012 | AlphaScreen His-ARNT PAS-B/GST-TACC3 binding, luminescence; TACC3 fragment carries E629A point mutation | 0.66% of 390,000 active | Transforming acidic coiled-coil-containing protein 3 (Homo sapiens), Q9Y6A5 | inhibition, % at 9.99 µM;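 active = mean inhibition of replicates at least 50% and at least half of replicates each reaching 50%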
# PglD DTNB = C. jejuni PglD acetyltransferase inhibitors, primary screen, biochemical, DTNB colorimetric, single point; UDP-N-acetylbacillosamine N-acetyltransferase PglD (Campylobacter jejuni); purified PglD enzyme, DTNB colorimetric CoA detection; inhibition, % at 12.5 µM; 0.098% of 360,000 active; AID 602405, 2012; in the data active = inhibition above about 16%, passing the limit was not always enough
# CFTR F508del cor = F508del CFTR correction, initial screen, CFBE line, single point. 0.36% of 350,000 active. CFBE cells, YFP halide quenching; stimulated with forskolin plus potentiator P3; % fluorescence drop versus neutral controls. activity (quench increase), % at 7.58 µM;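 active = mean added fluorescence quench of at least 8% versus neutral control, with both replicates also reaching 8%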;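 also: cells transiently co-express mutant CFTR-F508del with the halide-sensitive YFP; corrector assay measuring rescue of mutant channel to the surface after 24 h compound exposure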
# A number is an active result; 0 = inactive; - = no result given.
SMILES,Statin myotox sup,ARNT-TACC3 inh,PglD DTNB,CFTR F508del cor
CNC[C@@H]1Oc2ccc(NC(=O)Cn3cnnn3)cc2CC(=O)N([C@@H](C)CO)C[C@@H]1C,0,-,-,0
Cc1nn(-c2ccccc2)c(N)c1Sc1ccc([N+](=O)[O-])cc1,-,0,-,-
C[C@@H]1CN([C@H](C)CO)C(=O)Cc2cc(NC(=O)C3CC3)ccc2O[C@@H]1CN(C)CC1CC1,0,0,0,0
O=[N+]([O-])c1cc(F)c2cccnc2c1O,0,70,0,0
C[C@H](CO)N1C[C@H](C)[C@@H](CN(C)S(=O)(=O)c2cn(C)cn2)Oc2ccc(NC(=O)Cc3cn(C)c4ccccc34)cc2C1=O,0,0,0,0
O=C(N/N=C/c1cc([N+](=O)[O-])ccc1O)C(O)(c1ccccc1)c1ccccc1,0,49,0,0
Cc1nnc(NC(=O)c2ccc(S(=O)(=O)N3CCCCCC3)cc2)o1,0,0,0,-
O=C(C[C@H]1CC[C@H](NC(=O)c2ccccc2)[C@@H](CO)O1)Nc1ccc(-c2ccccc2)cc1,0,0,0,0
O=C(C1CCCC1)N1CC[C@@H]2[C@H](CO)Nc3ccc(Br)cc3[C@@H]21,-,-,-,0
O=C(N[C@H]1CC[C@@H](CC(=O)N2CCCCC2)O[C@@H]1CO)c1cccc(F)c1,0,0,0,0
C[C@@H]1CN([C@H](C)CO)C(=O)c2cc(NC(=O)Cn3cnnn3)ccc2O[C@H]1CN(C)S(=O)(=O)c1cccs1,0,0,0,0
COc1ccc(OCC(=O)NNC(=O)CCc2ccccc2)cc1,0,0,0,9.8
CN1C(=O)c2oc3ccccc3c(=O)c2C1c1ccncc1 (configuration not stated),-,93,-,-
O=C(C[C@@H]1CC[C@H]2[C@@H](COC[C@H](O)CN2Cc2ccc3c(c2)OCO3)O1)Nc1ccc(-c2ccccc2)cc1,0,0,0,9.6
CCCN1C[C@@H](C)[C@@H](OC)CN(C)C(=O)c2ccc(NC(=O)c3ccccc3)cc2OC[C@H]1C,0,0,0,0
C[C@@H]1CN([C@@H](C)CO)C(=O)c2cc(-c3cncnc3)cnc2O[C@@H]1CN(C)Cc1ccc(Oc2ccccc2)cc1,0,0,0,0
CNC(=O)Cn1ncc2c(C)n(Cc3ccc(C)cc3)c(C)c2c1=O,120,0,0,-
O=C(NCCCN1CCN(c2ccccc2F)CC1)C1CC(=O)N(C2CCCC2)C1 (configuration not stated),125,0,0,0
O=C(NCc1cccs1)c1cc(-c2ccccc2)nn1CC1CC(c2cccc([N+](=O)[O-])c2)=NO1 (configuration not stated),-,0,0,8.6
COc1ccc(N2C(=O)[C@@H]3[C@H](C2=O)[C@H](C(C)=O)N2c4ccccc4C=C[C@@H]32)cc1,0,0,0,0
COc1ccc(NCC(=O)n2c(C)c(C)c3ccccc32)cc1,0,0,0,9.4
C[C@H](CO)N1C[C@H](C)[C@@H](CN(C)Cc2ccc(Oc3ccccc3)cc2)Oc2ccc(NS(=O)(=O)c3ccc(Cl)cc3)cc2CC1=O,0,0,0,0
COc1ccc2c3c(n(C)c2c1)[C@H](CO)N(C(=O)CN1CCOCC1)CC31CN(C(=O)C2CC2)C1,-,-,-,0
C[C@H](CO)N1C[C@H](C)[C@@H](CN(C)C(=O)Nc2cccc3ccccc23)OCCCC[C@H](C)Oc2ccc(NC(=O)CCCN(C)C)cc2C1=O,-,0,0,0
COc1cccc(CNC(=O)CCC2CCCN(C(=O)C3=CC(=O)CC(C)(C)O3)C2)c1 (configuration not stated),79,-,0,0
O=C(Nc1nc(-c2ccccc2)cs1)C1COc2ccccc2O1 (configuration not stated),0,-,0,-
CN(C)N1C(=O)CC(C)(c2ccc([N+](=O)[O-])cc2)C1=O (configuration not stated),114,0,0,0
CS(=O)(=O)c1nc(S(=O)(=O)c2ccc(Cl)cc2)c(N2CCC(O)CC2)s1,84.5,0,0,0
